Laboratory results: publication PMC12136788
In all, about 24,000 sequences were measured (“enrichment r”: median about 0.99, highest 2% from about 3.7 on). The sample holds the highest values, similar sequences and a random draw of the others, so the mix is not that of the screen.

T1: UNK ZnF1-3 (human, UniProt Q9C0B0 31-174)
T1 sequence: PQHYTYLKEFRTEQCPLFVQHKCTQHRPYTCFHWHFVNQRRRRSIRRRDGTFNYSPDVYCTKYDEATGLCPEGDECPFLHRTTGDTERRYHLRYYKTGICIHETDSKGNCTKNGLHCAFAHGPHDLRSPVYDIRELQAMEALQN

B1: chrX:140365796:140365797:-_ENSMUSG00000031285_ENSMUST00000033642|mus_mus|mus_mus_mus_hu_False|48_108 (ssRNA)
RNA: GGGAGUUCUACAGUCCGACGAUCCUUCUCAUUACUUAGUGCCUGCAAGGUUCUGGUUCGGUAGAAGCUACAGUGGGCGCUGUGAGUGGGACUUGGAAACCCAUUCAUCCGGGAGCCUCGCAUGUUCCUGGAUGUCUUAUCUCUCAACAGAGGAUUGAGCAUCA
B2: chr11:100882373:100882374:+_ENSMUSG00000019302_ENSMUST00000044721|mus_mus|mus_mus_mus_hu_True|28_28 (ssRNA)
RNA: GGGAGUUCUACAGUCCGACGAUCUUCCUGGUUUGUGUUGAUUUCCUUCAGUUCAUUUUCAAUCUUCUCAAAAUUGGCCUCUAAGUCAAUCAUGUCCCGGGGGAAGGGCACCUCUGGGUUUUCACCGGUGUCCAUAAUCGGAAUCAACAGAGGAUUGAGCAUCA
B3: chr1:88750987:88750988:+_ENSMUSG00000053333_ENSMUST00000065694|mus_mus|motif|central (ssRNA)
RNA: GGGAGUUCUACAGUCCGACGAUCUGAUAAGCCUCUUGUGUCCUGUGGUAUGGGGGUGUUCUCAUCUUUCAUAACUGGAGUACGGGAAUCUUCUUUUCCUCUGUCAGGAGUAGAGAUUGACAAUUUCUUAACACCAUCAACCAGCAACAGAGGAUUGAGCAUCA
B4: chr1:225611761:225611762:-_ENSG00000143815_ENST00000272163|hu_mus|hu_hu_hu_mus_True|8_108 (ssRNA)
RNA: GGGAGUUCUACAGUCCGACGAUCCCAGGCCAUCGACCUCUGACCACUUCACCCUCAACAAACUUCCUACUUGGCAUUUUCUAAAAUUAGUCUGGCCGCGCUCCGGCGGGAACUCCAGCCACUCCAGGGAGAAUAGUAGCAGCCCAACAGAGGAUUGAGCAUCA
B5: chr1:180971808:180971809:-_ENSG00000135823_ENST00000258301|hu_mus|FALSE|FALSE (ssRNA)
RNA: GGGAGUUCUACAGUCCGACGAUCUUUUCUUAUGCUCAAUUCAGUUGCAUCCAAGUUGAAUUUUCUAGGAUUUGCUUCAACUAUGCUGAUGGUUUCAUCGAGGUCCUCCAGAUCCCACUCUAUGCUGCGGAGAUUGUUCCUCAGCAACAGAGGAUUGAGCAUCA
B6: 5721493_5721695_819_3pUTR_ENSMUSG00000024937_ENSMUST00000075606|mouse|control|control (ssRNA)
RNA: GGGAGUUCUACAGUCCGACGAUCCUCCUCAUCACUCUCAGCAAAGUCAUCCAGGUUUCCCACGUCACUAGGCUUCACACUCAUGAGGCUGGCCAGACUCUGCAUGUCAUCAUCCGUGGCACGGCCUUCUCGCAGCAGCACCCCCAACAGAGGAUUGAGCAUCA
B7: chr13:55803104:55803105:+_ENSMUSG00000045767_ENSMUST00000057844|mus_hu|FALSE|FALSE (ssRNA)
RNA: GGGAGUUCUACAGUCCGACGAUCGCACAGCACCAGUAAGUAGAUGUGCUGGAGGGUAGAGGAAGAGGAAUGAAUGUACGAAAGGCAGGGGAGAAAGGGAAGGGUAUGUAUAACAAAAUAAGGAAGGAAAAUAAACUGAAAGGGCAACAGAGGAUUGAGCAUCA
B8: chr19:8913615:8913616:-_ENSMUSG00000071658_ENSMUST00000096259|mus_hu|mus_mus_mus_hu_False|1_38 (ssRNA)
RNA: GGGAGUUCUACAGUCCGACGAUCAGGGUACCAAAACCUUCUGCCUGAAAUGGGUGCCCCACCCAGUAGGGAGUUGCAGCUGAAAGUAUCUGAUGCACUGACAGUUACUAUACGAAAGGAGGCCCCUGGGGAGGGCCCGAGAUCCAACAGAGGAUUGAGCAUCA
B9: chr17:57746147:57746148:+_ENSG00000141367_ENST00000269122|hu_hu|FALSE|FALSE (ssRNA)
RNA: GGGAGUUCUACAGUCCGACGAUCUUGCCCAGUCUUGCAAGCUGCCUGAAUAUAUUUAAAGUGCACAUCUGGGUCCUGGCUAAAGUUAACAAUGGAUCCCAGAAAAUAAAAGAGACCUUCAAAACUCUUGAAAGAUUCAAAAAGCAACAGAGGAUUGAGCAUCA
B10: chr8:81717444:81717445:+_ENSMUSG00000071064_ENSMUST00000098614|mus_mus|FALSE|FALSE (ssRNA)
RNA: GGGAGUUCUACAGUCCGACGAUCUAAUGUACACAAACCUUGACAGUAUGAGCGUCUGAACAUAAUAUGAGGAGUUAAAAAAAAAGAAAGAAAGAAAGAAAGAAAGAAAGAGAGAGAGAAAGAAAAGAAAGGACAGGAGAGAGACAACAGAGGAUUGAGCAUCA
B11: chr10:33214929:33214930:-_ENSG00000150093_ENST00000302278|hu_hu|hu_hu_hu_mus_True|18_78 (ssRNA)
RNA: GGGAGUUCUACAGUCCGACGAUCAACAAGUUCAUUGAAAAACUCUCCUCUGUCAGUAAGACUGAGCACAUUUUUGUAGCUAAAUGGGCUGGUGCAGUUUUGUUCACUUGUACAAGGGUUCCUGAGCUUUGCUGGGGUUGUGCUCAACAGAGGAUUGAGCAUCA
B12: chr2:47387792:47387793:-_ENSG00000143933_ENST00000272298|hu_hu|motif|central (ssRNA)
RNA: GGGAGUUCUACAGUCCGACGAUCUUAGGACAAUGACAGUAAGAUAAGGGAAGAAAACAUGGAGGAAUGAAGUCCGGAUUACGGUACAUGCAUAUUUUUUUGACAGUAGGGAGAAACCUUUUACAGAUAAGUUACAAACAAAGACAACAGAGGAUUGAGCAUCA
B13: chr1:178664722:178664723:-_ENSMUSG00000057335_ENSMUST00000057037|mus_mus|motif|central (ssRNA)
RNA: GGGAGUUCUACAGUCCGACGAUCAGUCGUUGUUGCUGUCUUGCAGGGUCCUUACAAAUGUGUAAGACUGACAAAGGGUUACGGUGGACCUACAGGGAAACACAGAAGCAAUUCAAUGACUGGGAGUGCAACUAUCAACUACUCCAACAGAGGAUUGAGCAUCA
B14: chr2:49626764:49626765:+_ENSMUSG00000026764_ENSMUST00000028102|mus_hu|FALSE|FALSE (ssRNA)
RNA: GGGAGUUCUACAGUCCGACGAUCGCACACAUCUGUACACACAGAAACUCUACACAGCUCAAAAGACCUGAAACUGGUGUACUGCAGAUGGCUGGAGUAAGCAAGUAUAAAAAAAAAAUGGAAACUGUAGGGGGGGAAAAAUAACAACAGAGGAUUGAGCAUCA
B15: chr10:112657927:112657928:+_ENSG00000150593_ENST00000280154|hu_mus|FALSE|FALSE (ssRNA)
RNA: GGGAGUUCUACAGUCCGACGAUCAAAAAAAAAAAAAAAAAAAAAAACAAUAACAAAAACAAAAGGAAAAGAAAACCUGUACUGACAACUCUUACAGUUGAGAUCUGUUCUUGGUAACACCUAAGACUGUAAGAGUUGCUGUGCCAACAGAGGAUUGAGCAUCA
B16: chr19:8913615:8913616:-_ENSMUSG00000071658_ENSMUST00000096259|mus_hu|mus_mus_mus_hu_False|98_108 (ssRNA)
RNA: GGGAGUUCUACAGUCCGACGAUCAGGGGGGCACCAAACCCUGCCUCAAAUGGGUGCCCCACCCAGUAGGGAGUUGCAGCUGAAAGUAUCUGAUGCAGAAGCAGUGACUAUACGAAAGGAGGCCCCUGGGGAGGGCCAGGCCAGCAACAGAGGAUUGAGCAUCA
B17: chr4:148551591:148551592:-_ENSMUSG00000063077_ENSMUST00000060537|mus_hu|mus_mus_mus_hu_False|28_68 (ssRNA)
RNA: GGGAGUUCUACAGUCCGACGAUCACCUGACAAAAUUAAAUAUCCCUGUAAAUUAGACAAUAAGCAGCAGGUAACAAAGUCUUUGCUUUGGAAUAUGUGCCAGGAAAAAUCAUGUUUUUUUUAGAUCUCAAGAGACAGUUCACACAACAGAGGAUUGAGCAUCA
B18: chr1:58468927:58468928:-_ENSMUSG00000026034_ENSMUST00000148330|mus_mus|mus_mus_mus_hu_False|18_48 (ssRNA)
RNA: GGGAGUUCUACAGUCCGACGAUCAAUUACUGAAAAAGAUGUUCAUUACCUUAGCUAUGUACUUAAUGAACCAAAUUACCCAAACAACAUAAAAUGUGCAAUAUAAAAAUGUUAAGAAAAUAACUUACUGUACAAAAUAACUUACAACAGAGGAUUGAGCAUCA
B19: chr7:54825262:54825263:-_ENSG00000132432_ENST00000352861|hu_hu|hu_hu_hu_mus_False|68_108 (ssRNA)
RNA: GGGAGUUCUACAGUCCGACGAUCCUGACUUGGCUCAUCCACAAACUGCAUUACCUGAUCCAUGUUUUACCCAACCGGGAUUGAGAGCGUAGAGACACGUAGCUCAGGAGAGAACCGAGCCCAACGGAACCGGAAGCUGGCAACCAACAGAGGAUUGAGCAUCA
B20: chr5:73697939:73697940:+_ENSMUSG00000029152_ENSMUST00000031038|mus_mus|motif|central (ssRNA)
RNA: GGGAGUUCUACAGUCCGACGAUCUCCUUGGGCAAUAUGGUCAGUAAUACCAGUGGGAGUGGACUCGUUCAUAGAAGCACGGAAUGGAAUUGGCUCAUAACGAGGAAGCGCCUCCUUUUCUAUGUUGUCUGCUGCUGGAGAUGUCAACAGAGGAUUGAGCAUCA
B21: chr10:98281081:98281082:-_ENSG00000077147_ENST00000371142|hu_mus|motif|central (ssRNA)
RNA: GGGAGUUCUACAGUCCGACGAUCAUCGCAAUACAGUCCCCCAGUCAGUCUGUACAUCCAAAUGCAUCCAGGAACCGGCACCGGCGCGACAUUAUUAAUGUUAUAUACAUUUAUUGCCCCCCUUGUUUUGUUUAAUAAUUUCUUCAACAGAGGAUUGAGCAUCA
B22: chr2:47388980:47388981:-_ENSG00000143933_ENST00000272298|hu_mus|hu_hu_hu_mus_True|68_98 (ssRNA)
RNA: GGGAGUUCUACAGUCCGACGAUCUUCAUCUGUUAACUUCUCUCCAAGGUUUGUCAUCACAUGGCGAAGUUCUGCAGCACUAAUAUAGCCAUUGCCAUCCUUAUCAAACACACGGAAUGCUUCUCUAAUCUCUUCUUCACUGUCCAACAGAGGAUUGAGCAUCA

The binders below were run against T1, UNK ZnF1-3 (assay: nsRBNS (natural sequence RNA bind-n-seq); RBNS binding buffer (assumed for nsRBNS): 25 mM Tris pH 7.5, 150 mM KCl, 3 mM MgCl2, 0.01% Triton X-100, 500 ug/ml BSA, 20 U/ml SUPERase-In, 4 C; UNK is unkempt and MSI1 is Musashi-1; names of the RNAs are library labels; protein concentration not given here; high values mean tight binding).

Row | Binder | binding signal
1 | B1 | 0.604 enrichment R
2 | B2 | 0.609 enrichment R
3 | B3 | 0.776 enrichment R
4 | B4 | 1.34 enrichment R
5 | B5 | 0.284 enrichment R
6 | B6 | 0.928 enrichment R
7 | B7 | 5.32 enrichment R
8 | B8 | 1.39 enrichment R
9 | B9 | 2.24 enrichment R
10 | B10 | 4.04 enrichment R
11 | B11 | 1.36 enrichment R
12 | B12 | 1.89 enrichment R
13 | B13 | 1.23 enrichment R
14 | B14 | 9.96 enrichment R
15 | B15 | 8.87 enrichment R
16 | B16 | 1.63 enrichment R
17 | B17 | 1.18 enrichment R
18 | B18 | 0.974 enrichment R
19 | B19 | 1.72 enrichment R
20 | B20 | 1.27 enrichment R
21 | B21 | 1.36 enrichment R
22 | B22 | 0.882 enrichment R
